Pf apPOL block = Pf-apPOL inhibitors, biochemical, fluorescence; 210,000 compounds, 0.25% hits; inhibition, % at 10 µM; Recombinant Pf-apPOL, molecular beacon fluorescence, 1.5 h
mHTT CaM bind = mutant huntingtin-calmodulin interaction inhibitors – biochemical, AlphaScreen, primary screen; 190,000 compounds, 3.6% hits; P42858; AlphaScreen His-mHTT/GST-CaM binding, luminescence; inhibition, % at 15 µM
Each line names hits and unclear results; the compound was inactive in the other large screens; ! = not confirmed by another sample. Many of the other results were omitted from the sample, so hits are more common in it than they were. Cut-off read from the data, not from the text of the source: active = inhibition above about 50%; inactive = the rest.

Cc1nnc(N2C(=O)C(O)=C(C(=O)c3cccs3)C2c2ccccc2F)s1 (configuration not stated)	none
O=C1CCC[C@H]2C[C@H](NCc3ccc(F)cc3)CC[C@]23CCCN13	none
O=C(Nc1cc(C(F)(F)F)ccc1Cl)c1cccs1	none
COc1cccc(C(=O)N=c2sc(C)cn2CC(=O)N2CCCC2)c1	Pf apPOL block 86.6
c1ccc(C2CCCNCC2)cc1 (configuration not stated)	none
O=C(Nc1ccc2c(c1)OCCO2)c1ccc(Br)cc1	mHTT CaM bind 96
Cc1ccccc1OCC(=O)Nc1ccc(-c2nc3ncccc3o2)cc1	none
O=C1CCC[C@@H]2[C@H](Cc3ccccc3)[C@@H](O)C[C@@H]3CCN1[C@@H]32	none
O=C(Nc1cccc(-c2ccc(N3CCOCC3)nn2)c1)c1cc(-c2ccco2)on1	mHTT CaM bind 55
O=C(NCCc1c[nH]c2ccccc12)C1CCc2nc(N3CCCC3)ncc2C1 (configuration not stated)	mHTT CaM bind 54
CCc1ccc(S(=O)(=O)N=C2C=C(Nc3ccc(O)cc3)C(=O)c3ccccc32)cc1	mHTT CaM bind 72.0
Cc1ccccc1NC(=O)c1ccc(F)c(S(=O)(=O)NC2CC2)c1	none
O=C1CC(c2cccs2)CC2=C1C(c1coc3ccccc3c1=O)Nc1ccccc1N2 (configuration not stated)	mHTT CaM bind 54
CN(C)c1ccc(N2CC(=O)SC2=NC#N)cc1	mHTT CaM bind 55 (no result: Pf apPOL block)
O=C(Nc1nc2ccccc2s1)C1CC(=O)N(CCc2c[nH]c3ccc(Cl)cc23)C1 (configuration not stated)	mHTT CaM bind 100
Cc1ccc(S(=O)(=O)N2CCN(S(=O)(=O)c3ccccc3)C2)cc1[N+](=O)[O-]	none
CCc1cc(-c2n[nH]c(C)c2-c2nc3ccccc3s2)c(O)cc1OC	mHTT CaM bind 98
Cc1nnc2cc(N3CCN(Cc4csc5c4CCCC5)CC3)cnn12	none
O=C1C(=O)N(Cc2cccc(C(F)(F)F)c2)c2ccccc21	none
Cc1cc(-c2nnc(NC(=O)c3ccc4c(c3)OCCO4)o2)c(C)o1	none
Nc1c(C(=O)Nc2ccc(Oc3ccccc3)cc2)nnn1Cc1ccccc1	none
COc1cccc(C2=NC(C(C)C)NC(c3ccccc3O)C2)c1 (configuration not stated)	none
COc1ccc(Cl)cc1N1C(=O)C2CCCN2C1c1ccc(SC)cc1 (configuration not stated)	none
COc1ccc(S(=O)(=O)N(CC(=O)NCc2ccccn2)c2ccc(Cl)cc2)cc1	none
Cc1cc(=O)n2ccc(CN3CCCCC3)c(O)c2n1	mHTT CaM bind 92.0
CC1CCCCN1CCNC(=O)CC1CCN(S(=O)(=O)c2cccs2)CC1 (configuration not stated)	none
COCCCNC(=O)c1cnn2c(C)c(Cc3cc(C)ccc3C)c(C)nc12	none
Cc1ccc(C)c(Cc2c(C)nc3c(C(=O)NC(C)C)cnn3c2C)c1	mHTT CaM bind 79
COc1ccc(/C=C/c2ccc3c(Cl)ccc(O)c3n2)cc1	mHTT CaM bind 79
O=C1CC(c2ccc3c(c2)OCO3)Sc2nc(-c3ccccc3)nn21 (configuration not stated)	none
COc1ccc(Br)cc1C(=O)Nc1ccccc1F	none
N#CCC[C@@H]1CC[C@]2(CCCN(Cc3ccc(Cl)cc3)C2)O1	mHTT CaM bind 74.2
CCN(CC)C(=O)CSc1nc2n[nH]c(C)c2c(=N)n1-c1ccc(C)c(Cl)c1	none
Cc1noc(-c2nn(C)c3c2CN(C(=O)CCc2ccccc2)CC3)n1	none
CC(C)S(=O)(=O)Nc1ccc2c(c1)CN(C(=O)c1ccco1)CC2	none
Cc1ccc(NC(=O)CN2C(=O)C(c3ccccc3)=NC23CCCC3)cc1	none
COc1ccc(NC(=O)C2CCCN(c3cnn(C)c(=O)c3)C2)cc1 (configuration not stated)	none
CC(CC(=O)Nc1nc2c(s1)CCCC2)c1ccccc1 (configuration not stated)	none
Cc1c(Cl)cccc1NC(=O)C(=O)NCC(O)c1ccc(C(F)(F)F)cc1 (configuration not stated)	none
COc1ccc2c(=O)cc(-c3ccc(Cl)cc3Cl)oc2c1	none
Nc1sc(SCC(=O)NCc2ccc(F)cc2)nc1-c1ccccc1	mHTT CaM bind 91
N#C/C(=C\c1ccc(Sc2nc3ccccc3[nH]2)o1)c1nc2ccccc2[nH]1	mHTT CaM bind 100
CCC(C)Nc1nc(-c2cc(OC)c(OC)c(OC)c2)nc2ccccc12 (configuration not stated)	Pf apPOL block 51
COc1ccc(SC[C@H](CC(C)C)N2CCN(CCc3ccccc3)CCC2=O)cc1	mHTT CaM bind 100
O=C(c1cccc(Cl)c1)N1CCN(c2cc(-c3cccnc3)[nH]n2)CC1	none
COc1ccc(N2C(=O)CSC23CCCCC3)cc1	none
Cc1ccc2c(c1)c1c3n2CCN(C(=O)CN2CCN(C(=O)c4ccco4)CC2)C3CCC1 (configuration not stated)	mHTT CaM bind 57.3
O=C(NCC1CCCO1)C1=Cc2ccccc2OC=C1 (configuration not stated)	none
CC(=O)NC1=NC(=O)/C(=C/c2c(C)n(Cc3ccc(F)cc3)c3ccccc23)S1	mHTT CaM bind 100
Cc1cccn2c(=O)c3cc(C(=O)Nc4cc(C(F)(F)F)ccc4Cl)sc3nc12	none
Cc1ccc(-c2csc(=Nc3ccccc3)n2CCO)cc1	mHTT CaM bind 52
CCC(=O)N1c2ccc(S(=O)(=O)N3CCCCC3)cc2CC1C (configuration not stated)	none
O=c1ccc(S(=O)(=O)N2CCOCC2)cn1Cc1cccc(Cl)c1	none
CC(C)c1ccc(C2C3CCCC=C3C(C#N)=C(N)C2(C#N)C#N)cc1 (configuration not stated)	mHTT CaM bind 55.0
CCN(CC)Cc1c(O)ccc2c(=O)c(-c3ccc4c(c3)OCCO4)coc12	none
COc1cc(/C=C(\C#N)c2nc3ccc(C)cc3[nH]2)ccc1OCC#N	mHTT CaM bind 70
c1csc(-c2cc3ccccc3[nH]2)c1	none (no result: mHTT CaM bind)
CCC(C(=O)N1CCC(c2cc3n(n2)CCCNC3=O)CC1)c1ccccc1 (configuration not stated)	none
CC1CCCN(CC2CCN(S(=O)(=O)c3ccc(Cl)cc3)CC2)C1 (configuration not stated)	none
O=C(Nc1ccc(Br)cc1)c1ccc(F)c(S(=O)(=O)NC2CCCC2)c1	none
O=C(O)C#Cc1ccc([N+](=O)[O-])cc1	none
CC(C(=O)O)N1C(=O)C(=CC=Cc2ccco2)SC1=S (configuration not stated)	Pf apPOL block 91.0
Cn1c(=O)c(N2CCN(C(=O)c3ccc(F)c(F)c3)CC2)nc2ccccc21	none
O=C1C2=C(Nc3ccccc3SC2c2ccc(Br)cc2)c2ccccc21 (configuration not stated)	mHTT CaM bind 70 (no result: Pf apPOL block)
Cc1cccc(-n2cnc3cc(C(=O)NC4CCCC4)ccc32)c1	none
CC(C)(C)C(=O)Nc1ccc(C(=O)Nc2ccc(OCC(=O)O)cc2)cc1	none
O=S(=O)(Nc1ccc(F)cc1)c1ccc2[nH]c3c(c2c1)CCCC3	mHTT CaM bind 98
CC(=O)N1CCCC(c2ccnc(Nc3cccc(C)c3)n2)C1 (configuration not stated)	none
Cc1ccc(NC(=O)Cn2c(N3CCCCC3)nc(C)cc2=O)c(C)c1	none
Cc1ccc2c(c1C)NC(c1ccc([N+](=O)[O-])cc1)C1CC=CC21 (configuration not stated)	mHTT CaM bind 62

Screening data as filed in PubChem BioAssay.
